# Screening results as filed in PubChem.
# Tau fibril ThT: blocks human tau fibril formation measured by thioflavin T; recombinant tau K18 P301L, heparin-induced fibrillization, ThT fluorescence; 270,000 compounds, 2.1% hits; Potency, µM (series often up to 57.4 µM), without a hit: top-dose activity, negative = inhibition, hits mostly inhibitors; also: nearly all actives have a fitted effect of over 55% in size
# Target sequence (P10636 561-689 P618L limits assumed): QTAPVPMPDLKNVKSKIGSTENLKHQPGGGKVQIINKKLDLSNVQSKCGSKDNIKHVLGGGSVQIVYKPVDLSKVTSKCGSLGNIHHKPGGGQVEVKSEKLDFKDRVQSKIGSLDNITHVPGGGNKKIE
#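 In this qHTS, human K18 P301L tau is incubated with compound and heparin for 6 hr at 37 C, and Thioflavin T fluorescence then reports fibril load.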
# HPGD block: HPGD (human) dehydrogenase inhibition. 150,000 compounds, 4.3% hits. P15428. AID 894. Potency, µM, without a hit: at the highest dose activity change, negative = inhibition, actives largely listed as inhibitors. purified HPGD, NADH fluorescence kinetic, PGE2 substrate; active = well fitted inhibition curve with a large enough effect, not every such curve was filed as active; inconclusive = small, poorly fitted or top-dose-only effect, or another doubt; inactive = no such curve, though single readings can be large or run the other way
#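 20 nM HPGD preincubated 15 min at room temperature with compound in 50 mM Tris-HCl pH 8, 0.01% Tween 20. Started with 1 mM NAD+ and 30 uM prostaglandin E2; NADH fluorescence (360/450 nm) read 5 times over 30-s intervals, last minus first.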
# KDM4E inh: blocks human JMJD2E demethylase activity. Potency, µM (highest dose often 57.1 µM), for the others: at the highest dose activity change, negative = inhibition, usual class: inhibitors. JMJD2E catalytic domain, FDH-coupled NADH fluorescence (FDH is formaldehyde dehydrogenase). B2RXH2. AID 2147. 230,000 compounds, 1.6% hits; active = well fitted inhibition curve with a large enough effect, not every such curve was filed as active; inconclusive = small, poorly fitted or top-dose-only effect, or another doubt; inactive = no such curve, though single readings can be large or run the other way;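 also: 0% = wells with enzyme and -100% = buffer wells without enzyme; nearly all actives have a fitted effect of over 50% in size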
# Target sequence (B2RXH2 1-337 limits assumed): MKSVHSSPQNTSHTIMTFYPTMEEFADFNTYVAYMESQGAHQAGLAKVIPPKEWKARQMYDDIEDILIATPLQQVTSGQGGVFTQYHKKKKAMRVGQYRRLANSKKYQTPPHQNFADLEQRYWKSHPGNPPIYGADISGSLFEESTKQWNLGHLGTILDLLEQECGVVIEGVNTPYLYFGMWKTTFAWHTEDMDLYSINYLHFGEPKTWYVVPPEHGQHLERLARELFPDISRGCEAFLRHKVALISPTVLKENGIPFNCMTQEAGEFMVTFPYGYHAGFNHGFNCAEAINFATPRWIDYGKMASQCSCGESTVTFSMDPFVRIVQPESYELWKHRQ
# Tau FP inhib: blocks human tau fibril formation measured by polarization; K18 P301L tau heparin fibrillization, Alexa594 FP, 6 h; 280,000 compounds, 0.39% hits; Potency, µM (top dose mostly 57.7 µM), for the others: top-dose activity, negative = inhibition, actives largely listed as inhibitors; P10636; AID 1468; also: nearly all actives have a fitted effect of over 55% in size
#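 Steps: dispense K18 P301L tau (15 uM plus 0.24 uM Alexa 594 tracer, final) in pH 7 sodium acetate; add compound; add heparin (20 uM final); incubate 6 hr, 37 C; add ThT (30 uM final); after 1 hr ambient, read FP.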
# Tau fluor cs: counter-screen for tau fibril formation inhibitors; tau K18 P301L (four-repeat tau fragment) Alexa594 fluorescence, heparin fibrillization; Potency, µM (top dose mostly 57.7 µM), for the others: at the highest dose activity change, negative = decrease; 280,000 compounds, 0.93% hits; also: nearly all actives have a fitted effect of over 55% in size
#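 Human K18 P301L tau (15 uM unlabeled plus 0.24 uM Alexa 594-labeled, final) in 100 mM sodium acetate pH 7 was mixed with compound and 20 uM heparin and incubated 6 hr at 37 C.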
# ALDH1A1 inh: ALDH1A1 (human) enzyme inhibition. P00352. Purified ALDH1A1, NADH fluorescence, propionaldehyde substrate. Potency, µM (highest dose often 75.3 µM), inactives show top-dose activity, negative = inhibition, actives largely listed as inhibitors. 220,000 compounds, 7.3% hits; active = well fitted inhibition curve with a large enough effect, not every such curve was filed as active; inconclusive = small, poorly fitted or top-dose-only effect, or another doubt; inactive = no such curve, though single readings can be large or run the other way;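 also: plate controls were no enzyme wells and a reference inhibitor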
# The depositor's hits bear a star; u = inconclusive; x = not tested or not shown; ! = not confirmed by another sample; [ ] = dose if it differs, or a comment. Rows were chosen to be rich in hits. Some 9.9% of all compounds tested hit in one or more screens of this group. Unless noted, calls follow the shape of the dose curve; as a rule, active = well fitted curve in the direction sought with a large enough effect; inconclusive = small, poorly fitted or top-dose-only effect, or another doubt; inactive = no such curve, though single readings can be large; an effect the other way counts as inactive or inconclusive. Unless noted, % is scaled to controls: 0 for no effect and ±100 for the full control effect; potency is read from the fitted curve at half-maximal effect.
SMILES,Tau fibril ThT,HPGD block,KDM4E inh,Tau FP inhib,Tau fluor cs,ALDH1A1 inh
CC12CCC3C(CC=C4CC5(CCC43C)OCCO5)C1CCC2=O (configuration not stated),u,x,-7%,3%,-19%,-2%
CCOC(=O)c1ccc(-n2c(N)c(C(=O)NCC3CCCO3)sc2=S)cc1 (configuration not stated),-15%,7.9µM*,-2%,7%,-11%,4µM*
O=C1C(Cl)=C(N2CCCCCC2)C(=O)N1c1ccccc1,25µM*,16µM*,-10%,u,u,u
O=C(c1ccccc1)[C@H]1[C@H](c2ccccc2[N+](=O)[O-])N1C1CCCCC1 (some centres not stated),x,-20%,x,x,x,3%[13.5 µM]
CN1C(=O)C(=Cc2ccccc2Oc2ccc(Cl)cc2)C(=O)N(C)C1=O,u,25µM*,-5%,0%,-13%,u
CN1C(=O)/C(=C\c2ccc(N3CCCCC3)o2)C(=O)NC1=S,u,-18%,-4%,-11%,-8%,u
O=c1[nH]c(=O)n(Cc2ccccc2)c(O)c1C=NCCN1CCOCC1,-11%,32µM*,5%,0%,-7%,u
O=C1C=CC(=O)C(Cl)=C1,11µM*,1µM*,x,16µM*,u,1.8µM*
CC1(C)Cc2c(sc3nc4n(-c5ccccc5)c(=O)c(CCC(=O)O)nn4c(=O)c23)CO1,u,x,32µM*,-19%,-24%,x
Cn1nc(OC(=O)Nc2ccc(Cl)cc2)cc1C(F)(F)F,-9%,-7%,-2%,u,-19%,6%
O=NN(CCO)CCO,x,-7%,x,x,x,u
Clc1ccc(C(c2ccc(Cl)cc2)C(Cl)Cl)cc1,x,-11%,x,x,x,1%
Cc1cc(N2CCCCC2)nc2ccc(NC(=O)/C=C/c3ccc(OC(C)C)cc3)cc12,2.8µM*,x,x,5%,8.9µM*[quencher],x
COC1CCCCC1NCCc1ccccc1 (configuration not stated),u,x,16µM*,1%,-15%,u
C=CCN1C(=O)/C(=C/c2ccc3c(c2)CCCN3CCC)C(=O)NC1=S,u,14µM*,u,u,-20%,1.3µM*
Cc1ccc2c(c1)N(CCC(=O)N1CCC3(CC1)OCCO3)C(=O)CO2,-3%,-13%,4%,4%,1%,10µM*
CCc1ccc(N2C(=O)NC(=O)/C(=C/c3ccsc3)C2=O)cc1,u,x,7%,-5%,-12%,-5%
CCc1cccc(C)c1N(C(=O)CCl)C(C)COC (configuration not stated),-4%,-7%,16%,-4%,-3%,6%
Cc1cc(C(=O)OCC(=O)NC(=O)c2cccn2C)c2ccccc2n1,-1%,x,0%,-2%,-4%,u
C=C(C)[C@H]1CN[C@H](C(=O)O)[C@H]1CC(=O)O,-3%,16µM*!,-29%,1%,-1%,20µM*!
CCCCCCn1c(O)c(C=NCCN2CCOCC2)c(=O)[nH]c1=O,-6%,-6%,13%,-6%,-5%,3%
COc1cccc(CNC(=O)CSc2ccc(-c3ccco3)nn2)c1,-24%,x,u,-6%,-16%,13µM*
CCCCC/C=C\C/C=C\C/C=C\C/C=C\CCCC(=O)NCCc1ccc(O)c(O)c1,u,u,7%,u,u,16µM*!
CCOC(=O)c1c(/N=C/c2c(O)n(-c3ccccc3F)c(=S)[nH]c2=O)sc2c1CCCC2,22µM*,22µM*,u,u,-16%,1.3µM*
Cc1c(CCC(=O)N2CCCCC2)c(=O)oc2cc3occ(C(C)(C)C)c3cc12,u,x,x,14%,-8%,x
SMILES,Tau fibril ThT,HPGD block,KDM4E inh,Tau FP inhib,Tau fluor cs,ALDH1A1 inh
COc1ccccc1N1C(=O)NC(=O)/C(=C/c2ccc3c(c2)Cc2ccccc2-3)C1=O,u,u,u,-8%,-3%,u
C[n+]1c(/C=C\c2ccc(O)c3ncccc23)[se]c2ccccc21,x,-11%,x,x,x,-7%[13.5 µM]
Cc1cc(Cl)ccc1O,x,-3%,x,x,x,10%
O=C(Nc1ccc2nc(SCC(=O)N3CCOCC3)sc2c1)c1ccc(Cl)cc1,7%,x,x,u,-25%,x
COP(=S)(OC)Oc1ccc(SC)c(C)c1,-2%,-11%,-4%,-2%,-1%,-3%
Nc1ccc(N)cc1,14µM*,-13%,x,u,u,-6%
C=C(C)[C@H]1O[C@H]2CC[C@@]3(C)[C@@](O)(CC[C@H]4[C@@H]5OC(C)(C)[C@H]6C[C@@H]7C(=C)Cc8c(Cl)cc9[nH]c(c5c9c8[C@@]76O)[C@@]43C)[C@]23O[C@@H]3[C@H]1O,-15%,x,x,6%,u,0%
O=[As](O)(O)c1ccc(Cc2ccc([As](=O)(O)O)cc2)cc1,x,3.5µM*,x,x,x,2.2µM*
CCCCN1C(=O)NC(=O)/C(=C/c2cnc(SC)nc2)C1=O,u,20µM*,25µM*,-13%,-18%,30%
O=[N+]([O-])c1ccccc1-c1ccccc1,x,-11%,x,x,x,u
O=c1ccc(=O)[nH][nH]1,x,-2%,x,x,x,u
O=c1[nH]c(=O)n(Cc2ccco2)c(O)c1C=NCc1cccs1,-4%,-16%,-1%,-8%,-2%,u
C[N+]1(C)C2CCC1CC(OC(=O)c1c[nH]c3ccccc13)C2 (configuration not stated),u,-26%,-24%,-4%,-1%,22µM*
c1ccc2c(c1)Sc1ccccc1N2C[C@H]1CN2CCC1CC2,x,-2%,x,x,x,12%[13.5 µM]
COc1cc2c(cc1O)CC1c3c(cc(O)c(OC)c3-2)CCN1C (configuration not stated),u,u,u,5%,u,u
CSc1ncc(/C=C2/C(=O)NC(=O)N(C)C2=O)cn1,u,-27%,25µM*,u,-23%,-9%
NNS(=O)(=O)c1ccc(Sc2ccccn2)c([N+](=O)[O-])c1,-14%,x,-8%,-5%,-23%,u
CCCCCCCCc1[se]c2ccccc2c1[Se]c1ccccc1,-5%,-16%,x,-6%,1%,1%
Nc1ccc(C2(c3ccc(N)cc3)c3ccccc3-c3ccccc32)cc1,u,-12%,u,u,14µM*[quencher],5%
COc1ccc(C(=O)NCCn2cc(SCc3ccc(C(F)(F)F)cc3)c3ccccc32)cc1OC,u,x,x,-13%,u,x
